Bioassay records (PubChem BioAssay)
The list is not random: actives were taken first. Their share in the collection is about 9.2%.
NPC1 prom act: NPC1 promoter activation; Potency, µM (highest dose often 9.22 µM), without a hit: top-dose activation, actives largely listed as activators; 2.4% of 320,000 active; AID 485313; Huh7 NPC1 promoter luciferase reporter, 24 h; further: % of control where 0% means no effect; nearly all actives have a fitted effect of over 60% in size
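Huh7 reporter cells (NPC1 promoter driving luciferase) are dosed with compound for 24 h at 37 °C, 5% CO2; luciferase detection reagent is then added and luminescence measured after 10 min at ambient temperature.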
ELG1 DNA repair: inhibitors of ELG1-dependent DNA repair in HEK293T cells. HEK293T ELG1-luciferase reporter, luminescence, 16 h; DNA damage induced by 5-fluorouridine. Potency, µM (series often up to 46.1 µM), for inactives: at the highest dose activity change, negative = inhibition, actives largely listed as inhibitors. 2.3% of 330,000 active. AID 504467; further: on the % scale 0 is the no-effect control and ±100 the full control effect; nearly all actives have a fitted effect of over 55% in size
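In this reporter screen, reduction of luminescence relative to DMSO vehicle indicated activity. Compounds and 5-fluorouridine were added together to 2,000 cells per well, incubated for 16 hr at 37 °C, then developed with ONE-Glo.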
SMN2 splice enh: increases expression of the SMN2 splice variant. HEK293 SMN2-luciferase splicing reporter, luminescence, 30-36 h. Potency, µM (series often up to 46.1 µM), without a hit: at the highest dose activity change, positive = activation, hits mostly activators. 2.8% of 210,000 active. AID 1458; further: % of control where 0% means no effect; nearly all actives have a fitted effect of over 55% in size
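qHTS luciferase splicing reporter: luminescence rises when SMN2 exon 7 is included in transfected HEK293 cells. Compound exposure lasted 30-36 h at 37C, with 4.5 mM final sodium butyrate as control, followed by a ONE-Glo read.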
Rab9 promoter act: Rab9 promoter activation. Huh7 Rab9 promoter-luciferase reporter, luminescence, 24 h. Potency, µM (doses to about 9.22 µM), for the others: at the highest dose activation, negative = inhibition, most hits filed as activators. 2.8% of 320,000 active. AID 485297; further: % of control where 0% means no effect; nearly all actives have a fitted effect of over 60% in size
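Cells were plated at 1500 per well in reduced-serum medium with 10% FBS and left 2 h. Compound in DMSO was then added for 24 h at 37 °C. Reporter signal was read by luminescence after 10 min with luciferase detection reagent.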
FLuc counter: inhibits or activates purified firefly luciferase, miR-21 counter-screen. Potency, µM (titrated, usually from 57.5 µM), for inactives: at the top dose activity change, negative = inhibition, usual class: inhibitors. P08659. 6.9% of 360,000 active. purified FLuc, Km substrates, luminescence inhibition;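 further: plate controls were vehicle for no effect and reference inhibitor for full effect; nearly all actives have a fitted effect of over 55% in size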
Target sequence (P08659 whole entry, looked up): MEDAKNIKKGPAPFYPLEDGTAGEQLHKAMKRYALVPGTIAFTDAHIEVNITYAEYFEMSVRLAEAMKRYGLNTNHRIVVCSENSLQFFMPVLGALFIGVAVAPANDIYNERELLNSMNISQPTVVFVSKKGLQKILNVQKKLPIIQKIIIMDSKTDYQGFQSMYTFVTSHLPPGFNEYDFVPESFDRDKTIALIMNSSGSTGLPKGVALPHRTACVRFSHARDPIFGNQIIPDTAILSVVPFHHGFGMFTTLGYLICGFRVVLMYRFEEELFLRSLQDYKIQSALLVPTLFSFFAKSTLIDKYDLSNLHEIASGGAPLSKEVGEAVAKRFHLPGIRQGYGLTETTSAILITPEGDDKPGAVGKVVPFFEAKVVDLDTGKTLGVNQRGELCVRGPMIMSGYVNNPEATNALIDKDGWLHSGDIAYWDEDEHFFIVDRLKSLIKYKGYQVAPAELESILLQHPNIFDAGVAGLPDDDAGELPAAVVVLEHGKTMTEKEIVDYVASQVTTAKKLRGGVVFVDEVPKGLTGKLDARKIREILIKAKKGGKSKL
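Purified P. pyralis luciferase, 10 nM final, with Km-level 10 uM D-luciferin and 10 uM ATP in 50 mM Tris acetate pH 7.5, 10 mM Mg acetate, 0.01% Tween-20, 0.05% BSA; 6-point qHTS titration about 60 µM downward; luminescence read.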
ELG1 genotox: induces genotoxicity in HEK293T cells with luciferase-tagged ELG1; Potency, µM (highest dose often 46 µM), for inactives: at the top dose activity change, positive = activation, usual class: activators; AID 504466; HEK293T ELG1-luciferase reporter, luminescence, 16 h; 1.3% of 330,000 active; further: % of control where 0% means no effect; nearly all actives have a fitted effect of over 60% in size
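After overnight (16 hr) compound treatment at 37 °C, ELG1-luciferase HEK293T cells were lysed with ONE-Glo; luminescence quantified 30 min later at room temperature.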
Active calls of the source: *; ? = inconclusive; / = not tested or not shown; [ ] = dose if it differs, or a comment. The call rests on the fitted dose curve; in most records, active means well fitted curve in the direction sought with a large enough effect; inconclusive means small, poorly fitted or top-dose-only effect, or another doubt; inactive means no such curve, though single readings can be large; an effect the other way counts as inactive or inconclusive. Potency means the concentration at half of the fitted maximal effect.

SMILES | NPC1 prom act | ELG1 DNA repair | SMN2 splice enh | Rab9 promoter act | FLuc counter | ELG1 genotox
Nc1ccc(S(=O)(=O)Nc2nccc(/C=C/c3ccc([N+](=O)[O-])cc3)n2)cc1 | -5.4% | ? | / | -1.5% | 3.5% | 15.9%
CCCc1ccc(C(=O)CCC(=O)O)cc1 | 7.6% | ? | -5.9% | 4.9% | 23.9µM* | 19.1%
COc1ccc(C(=O)COC(=O)CCN2C(=O)C3C4C=CC(C5CC45)C3C2=O)cc1 (centres undefined) | -3.4% | 2.0% | / | 2.8% | -21.6% | 11.7%
COC(=O)c1sc(SC)c(-c2ccon2)c1C | 0.7% | 6.7% | / | -5.4% | -1.3% | 1.6%
COC(=O)c1ccc(-c2ccc(/C=N/NC(=O)Cc3nnc(N)s3)o2)cc1 | 4.47µM* | 0.0% | / | ? | ? | 8.2%
COc1cc2ccccc2cc1C(=O)Nc1sc2c(c1C(N)=O)CCN(C(C)C)C2 | -6.7% | -10.3% | / | -6.5% | 9.53µM* | -0.9%
CCn1c(Cc2ccccc2)nnc1SCC(=O)Nc1ccc(N2CCOCC2)c(Cl)c1 | 10.7% | -3.9% | -35.3% | -2.0% | 15.1µM* | 12.0%
O=C(/C=C/c1ccc(NC(=O)c2ccccc2-c2ccccc2C(=O)O)cc1)c1ccccc1 | 7.0% | 1.7% | / | 21.2% | 19µM* | -4.6%
O=C(O)c1ccc(N2C(=O)/C(=C/C=C/c3ccccc3)SC2=S)cc1 | -3.7% | -5.3% | -14.3% | 1.1% | ? | -0.2%
CC(C)c1ccc(NC(=O)COC(=O)CC2CCCC2)cc1 | / | 20.7% | / | / | / | 4.0%
CCn1c(SCC(=O)O)nnc1-c1cc2c(C)nn(-c3ccccc3)c2s1 | 1.8% | ? | -5.7% | 0.2% | 9.53µM* | 1.3%
Cc1ccc(-c2cc(C(=O)N3N=C(C(F)F)CC3(O)C(F)F)c3ccccc3n2)cc1C (centres undefined) | 16.1% | ? | 8.2% | 0.9% | 7.57µM* | -2.9%
COc1ccc(-c2nc(SCC(=O)Nc3cc(C)on3)n[nH]2)cc1 | -0.4% | -17.3% | -10.8% | 0.5% | 21.3µM* | 10.9%
Cc1oc2ncn(C)c(=O)c2c1C(=O)N1CCN(c2cccc(C(F)(F)F)c2)CC1 | / | / | / | / | -7.5% | /
COc1ccnc(-n2cccc2/C=N/O)c1C#N | -5.7% | 1.0% | / | 2.1% | -2.6% | -0.8%
O=C(CSc1ncc(S(=O)(=O)c2ccc(Cl)cc2)c(=O)[nH]1)Nc1ccc2c(c1)OCCO2 | / | / | -1.0% | / | 12µM* | /
O=c1c2c3nc4ccccc4nc3n(/N=C/c3ccccn3)c2ncn1-c1ccccc1 | -13.6% | -1.9% | / | -5.5% | -6.2% | 0.3%
Cn1c(SCC(=O)N2c3ccccc3Sc3ccc(Cl)cc32)nnc1-c1ccco1 | -2.0% | 18.4µM* | -12.0% | 0.4% | 0.7% | -4.9%
COc1ccc(C(CC(=O)Nc2ccc(OC)c(OC)c2)N2Cc3ccccc3C2=O)cc1 (centres undefined) | / | / | / | / | 4.1% | /
CC(Sc1nnc(-c2ccccc2Br)o1)C(=O)N1CCOCC1 (centres undefined) | 3.8% | 6.3% | / | 8.9% | -13.4% | 7.3%
COC(=O)c1ccc2c(c1)c(-c1ccccc1)c(-c1ccccc1)n2C | / | -15.7% | / | / | / | -0.9%
Cc1nc(-c2ccc(C(=O)Nc3cccc(Br)c3)cc2)cs1 | ? | ? | 10µM* | ? | 1.07µM* | ?
O=C(O)c1cn(Cc2ccccc2)c2ccc(Cl)cc2c1=O | -5.2% | 2.5% | / | -1.2% | 0.1% | 0.4%
O=C(/C=C/c1ccccc1)c1ccccc1 | 0.1% | ? | -29.6% | -3.5% | 2.39µM* | ?
Cc1ccc(C(=O)NCCCNC(=O)Cc2ccc(Cl)cc2)cn1 | -1.6% | 11.9% | / | 0.8% | 3.8% | 2.4%
Cc1cccc(C(=O)OCCN2CCOCC2)c1 | 14.2% | ? | / | 11.7% | -11.0% | 4.3%
